Screening results: PubChem, National Center for Advancing Translational Sciences (NCATS)
TexasRed fluor = Texas Red fluorescence interference in TRb-SRC2 counter-screen | 280,000 compounds, 0.29% hits | TRb/SRC2 Texas Red total fluorescence interference | Potency, µM (series often up to 106 µM), without a hit: top-dose fluorescence change, negative = quenching; active = well fitted curve in either direction with a large enough effect; inconclusive = small, poorly fitted or top-dose-only effect; note: potency is the fitted concentration of half-maximal effect
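Human TRb ligand-binding domain at 0.6 uM with 20 nM Texas Red SRC2 peptide in Tris buffer containing 1 uM T3 and 5% DMSO, incubated with compound 5 h at ambient temperature. Total fluorescence (555/632 nm) calculated as parallel + 2 × perpendicular.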
Tau fluor cs = counter-screen for tau fibril formation inhibitors. tau K18 P301L Alexa594 fluorescence, heparin fibrillization. Potency, µM (titrated, usually from 57.7 µM), without a hit: at the highest dose activity change, negative = decrease. 280,000 compounds, 0.93% hits. AID 1463; note: potency is the fitted concentration of half-maximal effect; nearly all actives have a fitted effect of over 55% in size
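Human K18 P301L tau (15 uM unlabeled plus 0.24 uM Alexa 594-labeled, final) in 100 mM sodium acetate pH 7 was mixed with compound and 20 uM heparin and incubated 6 hr at 37 C.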
Tau FP inhib = tau fibrillization inhibition (FP); P10636; K18 P301L tau heparin fibrillization, Alexa594 FP, 6 h; Potency, µM (titrated, usually from 57.7 µM), without a hit: top-dose activity, negative = inhibition, most hits filed as inhibitors; 280,000 compounds, 0.39% hits; note: potency is the fitted concentration of half-maximal effect; nearly all actives have a fitted effect of over 55% in size
Target sequence (P10636 561-689 P618L limits assumed): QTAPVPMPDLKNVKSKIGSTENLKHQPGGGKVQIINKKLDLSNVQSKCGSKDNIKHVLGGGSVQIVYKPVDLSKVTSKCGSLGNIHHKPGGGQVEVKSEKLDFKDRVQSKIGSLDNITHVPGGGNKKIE
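FP of Alexa 594-tau after heparin (20 uM) induction. Substrate: human K18 P301L, 15 uM unlabeled, 0.24 uM labeled. Buffer 100 mM sodium acetate pH 7. 6 hr, 37 C.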
PNC inhibitor = inhibitors of perinucleolar compartment assembly; PC3M PTB-GFP, PNC prevalence imaging, 16 h; active compounds read low; activity change (PNC), negative = inhibition, % at 10 µM; 140,000 compounds, 3.1% hits; AID 2417;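 active = readout at or below -70, meaning at least 70% loss of cells showing the perinucleolar compartment, a nuclear body marking cancer cells; inconclusive = readout between -30 and a set limit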;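 note: plate controls were DMSO wells for no effect and camptothecin positive control wells for full effect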
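Compounds are pinned in duplicate onto adhered PC3M cells stably expressing GFP-tagged PTB and incubated 16 h at 37 C. Cells are then fixed, nuclei stained with Hoechst, and PNC-positive cells counted.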
TRb-SRC2 inh = inhibitors of human thyroid hormone receptor beta-SRC2 interaction | TRbeta-SRC2 peptide binding, fluorescence polarization; receptor liganded with 1 µM T3 | Potency, µM (highest dose often 106 µM), for the others: at the top dose activity change, negative = inhibition, actives largely listed as inhibitors | P10828 | 280,000 compounds, 0.065% hits | AID 1469;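 note: potency is the fitted concentration of half-maximal effect; plate controls were bound peptide for no effect and peptide without receptor for full effect; nearly all actives have a fitted effect of over 50% in size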
Target sequence (P10828 whole entry, looked up): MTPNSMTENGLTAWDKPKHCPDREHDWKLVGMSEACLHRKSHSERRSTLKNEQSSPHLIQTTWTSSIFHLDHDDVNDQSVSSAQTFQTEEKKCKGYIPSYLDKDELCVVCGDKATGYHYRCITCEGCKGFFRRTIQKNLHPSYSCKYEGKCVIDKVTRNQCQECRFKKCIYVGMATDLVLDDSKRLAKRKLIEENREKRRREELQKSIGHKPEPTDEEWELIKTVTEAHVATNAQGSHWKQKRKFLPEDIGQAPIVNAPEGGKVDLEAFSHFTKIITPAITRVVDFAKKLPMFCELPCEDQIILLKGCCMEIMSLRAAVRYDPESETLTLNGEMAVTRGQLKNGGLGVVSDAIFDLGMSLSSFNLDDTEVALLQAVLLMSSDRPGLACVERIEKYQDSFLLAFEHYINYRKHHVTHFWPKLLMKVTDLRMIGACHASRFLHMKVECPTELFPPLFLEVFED
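Compounds were added to 0.6 uM TRb ligand-binding domain and 20 nM Texas Red-labeled SRC2 peptide in Tris buffer containing 1 uM T3, incubated 5 hr at ambient temperature, then read by fluorescence polarization.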
Tau ThT inhib = inhibitors of human tau fibril formation, thioflavin T binding | P10636 | recombinant tau K18 P301L (four-repeat tau fragment), heparin-induced fibrillization, ThT fluorescence | Potency, µM (titrated, usually from 57.4 µM), inactives show at the top dose activity, negative = inhibition, hits mostly inhibitors | 270,000 compounds, 2.1% hits; note: potency is the fitted concentration of half-maximal effect; nearly all actives have a fitted effect of over 55% in size
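Heparin-induced (20 uM) aggregation of recombinant human K18 P301L tau, 15 uM unlabeled with 0.24 uM labeled, pH 7 acetate buffer, 6 hr at 37 C with compound. Fibrils quantified by 30 uM ThT fluorescence after 1 hr ambient incubation.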
The depositor's hits bear a star; ? = inconclusive; · = not tested or not shown; [ ] = remark or other dose. A selection: hits, their analogues and other compounds. The true share with any hit is near 4.6%. Unless noted, calls come from the whole dose curve; as a rule, active = well fitted curve in the direction sought with a large enough effect; inconclusive = small, poorly fitted or top-dose-only effect, or another doubt; inactive = no such curve, though single readings can be large; an effect the other way counts as inactive or inconclusive. Unless noted, % is set by controls: 0 for no effect and ±100 for the full control effect.

SMILES	TexasRed fluor	Tau fluor cs	Tau FP inhib	PNC inhibitor	TRb-SRC2 inh	Tau ThT inhib
CC1(C)Cc2c(c(N3CCOCC3)nc3snc(Br)c23)CO1	-3.6%	-3.4%	-12.9%	-84.0*	-2.5%	?
CCCCc1ccc(C2C(C#N)=C(N)SC(N)=C2C#N)s1	-1.5%	25.1µM*[quencher]	?	42.0	4.8%	25.1µM*
CN(C)c1ccc(N=Cc2nc(-c3ccccc3)oc2OC(=O)c2cccc(Cl)c2)cc1	0.6%	?	?	64.2	-20.1%	7.94µM*
COc1ccc(NC(=S)Nc2ccccc2)c(OC)c1	-0.2%	-13.0%	-4.7%	·	-4.4%	-8.8%
CS/C(=N\S(=O)(=O)c1ccc(Cl)cc1)c1ccccc1	-0.8%	-8.0%	-5.9%	-0.3	-2.5%	-2.9%
CCOc1ccc(C(=O)NC2CCN(C(=O)NCc3ccccc3)CC2)cc1	-0.9%	-8.3%	3.8%	-0.1	-2.9%	?
O=c1c(O)c(-c2ccc(O)cc2)oc2ccc(O)cc12	-8.4%	-22.3%	-12.5%	·	6.0%	?
Cc1[nH][nH]c(=O)c1C(c1c(C)[nH][nH]c1=O)c1cn(C)c2ccccc12	-5.4%	8.8%	4.0%	·	-13.4%	5.8%
Cc1cc([N+](=O)[O-])nn1CC(=O)N1N=C(C(F)F)CC1(O)C(F)F (stereo not given)	-0.7%	0.9%	6.6%	-2.9	0.0%	-3.6%
CC(C)Oc1ccccc1C1CC(=O)Nc2cc3c(cc21)OCO3 (stereo not given)	0.2%	-22.5%	9.5%	-80.6*	-1.9%	-18.7%
O=C(NCc1ccc(Cl)cc1)c1cnn2ccccc12	-2.1%	-13.1%	2.5%	20.5	-4.0%	-16.0%
Cc1ccc(CSc2nc3nc(C)cc(C)c3c(=O)[nH]2)cc1	0.5%	9.4%	4.9%	·	-7.5%	8.2%
CCO[C@H]1OC(C(=O)NCc2nc3ccccc3[nH]2)=C[C@@H](C)[C@@H]1CCCO	-4.5%	-0.5%	-2.0%	·	4.9%	-9.1%
COc1ccc(/C=C\c2onc(C)c2S(=O)(=O)N2CCC(C(=O)Nc3cccc(C)c3C)CC2)cc1	0.4%	-8.3%	?	·	0.4%	7.3%
C#CCn1c(-c2ccccc2)ccc(C#N)c1=O	-4.4%	9.7%	5.1%	·	5.9%	9.1%
Cc1ccccc1NCC(=O)N=Nc1c(O)[nH]c2ccc([N+](=O)[O-])cc12	-5.1%	17.8µM*[quencher]	6.3%	·	6.8%	?
COc1ccc(SCC(Cc2ccccc2)N2CCN(C)CCC2=O)cc1 (stereo not given)	-2.5%	·	·	·	-3.6%	·
CCCCn1c(=O)c2oc3ccccc3c2n(Cc2cccc(F)c2)c1=O	0.6%	-5.4%	-6.3%	·	3.4%	6.7%
CN1CCN(C(=O)c2ccc(N3CCCC3=O)cc2)CC1	-1.7%	0.3%	1.9%	39.0	-1.1%	-2.8%
Cc1cc(C)nc(N(C#N)Cc2ccc([N+](=O)[O-])cc2)n1	-1.9%	10.8%	1.9%	·	-4.3%	11.5%
O=C1c2ccccc2C(=O)c2cc(S(=O)(=O)Nc3ccccc3)ccc21	-3.6%	14.1µM*[quencher]	?	-5.7	3.9%	22.4µM*
N#Cc1c(N)n[nH]c1-c1cc2c([nH]1)CCCC2	-6.0%	?	12.0%	-100.0*	-8.0%	?
CCCCCC[N+](C)(C)CCSSCC[N+](C)(C)CCCCCC	-1.7%	-23.1%	?	·	-19.6%	7.08µM*
COc1cc(N=C2C(=O)N3CCCc4cccc2c43)cc(OC)c1	0.8%	-1.1%	-0.7%	-103.9*	-0.4%	-13.0%
CC(=O)Nc1ccc(Nc2ncc([N+](=O)[O-])c(Nc3ccc(NC(C)=O)cc3)n2)cc1	-5.0%	-29.9%	-6.6%	14.9	-17.4%	8.91µM*
SMILES	TexasRed fluor	Tau fluor cs	Tau FP inhib	PNC inhibitor	TRb-SRC2 inh	Tau ThT inhib
COc1ccc(CCN2C(=O)CC(Nc3ccc(N4CCOCC4)cc3)C2=O)cc1OC (stereo not given)	3.4%	-13.2%	4.7%	10.7	2.1%	12.6µM*
O=C(COC(=O)C1(c2ccc(F)cc2)CCCC1)N1CCc2ccccc21	-5.2%	-5.2%	6.6%	-109.0*	4.1%	-4.8%
O=C(c1ccc2snnc2c1)N1CCCCC1	-1.3%	0.9%	0.2%	-100.0*	-3.5%	-1.9%
COc1cc(CN(C(=O)c2ccc(C)cc2)C2CCS(=O)(=O)C2)cc(OC)c1OC (stereo not given)	2.4%	-5.0%	-0.1%	·	-2.2%	-3.4%
CCCS(=O)(=O)c1ncc(Cl)c(C(=O)Nc2c(C(=O)Nc3ccccc3)oc3ccccc23)n1	?	?	-7.9%	·	4.5%	7.08µM*
COCCNC(=O)Nc1ccc2nc(-c3cccs3)c(-c3cccs3)nc2c1	-0.6%	15.8µM*[quencher]	15.8µM*	3.0	1.0%	?
O=C1S/C(=C\c2ccc(N3CCOCC3)o2)C(=O)N1c1ccccc1	3.4%	-23.7%	?	·	-2.5%	11.2µM*
COc1ccc(C(=O)NCC(c2ccco2)S(=O)(=O)c2ccccc2)cc1 (stereo not given)	-1.7%	-5.4%	1.5%	·	-13.1%	-10.8%
c1nnc(NC2=NCCCCC2)s1	2.2%	-2.1%	-0.6%	-19.2	2.3%	-6.6%
COCCn1c(-c2cccc(Br)c2)nc2c(c(=O)c3ccccc3n2C)c1=O	2.4%	-3.1%	-5.3%	·	1.7%	-15.9%
O=C1/C(=C/c2ccc(O)c(O)c2)SC(=S)N1Nc1ccccc1	10.2%	11.2µM*[quencher]	-4.8%	·	22.0%	5.01µM*
COc1ccccc1N1CCN(S(=O)(=O)c2cccs2)CC1	-4.4%	-20.4%	1.8%	?	-19.8%	-10.2%
Cc1cccc(-c2noc(-c3ccccc3C(=O)NCC3CCCO3)n2)c1 (stereo not given)	4.6%	-4.6%	3.6%	50.4	5.9%	2.1%
O=C1C(NS(=O)(=O)c2ccc(Cl)cc2)=C(N2CCCCC2)C(=O)c2ccccc21	7.1%	?	?	?	0.9%	15.8µM*
O=C(c1ccccc1)N1CCCc2ccccc21	-0.6%	0.8%	0.8%	18.1	-4.0%	5.7%
Cc1n[nH]c(C)c1Sc1ccccc1N=Cc1cc(Cl)cc([N+](=O)[O-])c1O	12.0%	-15.6%	1.2%	-2.7	0.5%	10µM*
CCOc1ccc(C(=O)/C=C/Nc2ccc(S(=O)(=O)Nc3onc(C)c3C)cc2)cc1	-2.2%	6.4%	5.8%	-29.5	5.1%	3.6%
Cc1cccc2cc3c(N)c(C(=O)Nc4ccc(N5CCOCC5)cc4)sc3nc12	-3.1%	11.2µM*[quencher]	8.0%	49.9	-2.0%	2.82µM*
CNC(=O)c1c[nH]c2ccc(S(=O)(=O)Nc3cccc(Cl)c3C)cc2c1=O	-0.2%	-24.2%	-13.4%	·	2.1%	-3.1%
COc1ccc(-c2ccc3c(N)c(C(=O)Nc4ccc(C)cc4C)sc3n2)cc1OC	-1.8%	8.91µM*[quencher]	5.3%	·	-1.5%	?
Cc1cc(C)c2c(=O)cc(CSCC(=O)Nc3nnc(C)s3)[nH]c2c1	0.1%	1.4%	-0.9%	·	-4.7%	-2.5%
CCOC(=O)c1sc(N)c(C(=O)Nc2ccccc2OC)c1C	-3.8%	-20.9%	-5.1%	·	5.1%	?
